PubChem BioAssay AID411 (National Center for Advancing Translational Sciences (NCATS), 2006)
Values joined by “and” are separate entries in the source; they are usually repeats but may differ in a detail not shown here. Identical values can stand only once. Screen size: about 72,000 compounds; about 1,600 (2.2%) were called active. The sample as a whole holds a higher share of actives than the screen did. Unmarked numbers belong to inactive results. Calls come from the whole dose curve; as a rule, active = well fitted inhibition curve with a large enough effect; inconclusive = small, poorly fitted or top-dose-only effect; inactive = flat fitted curve, though single readings scatter.

biological target: Luciferin 4-monooxygenase (Photinus pyralis) (UniProt P08659); assay: qHTS Assay for Inhibitors of Firefly Luciferase; settings: purified firefly luciferase, luminescence, 8 min; series mostly up to 57.1 µM; activity change, negative = inhibition: at the top concentration; note: nearly all actives have a fitted effect of over 40% in size
Sequence (P08659 whole entry, looked up): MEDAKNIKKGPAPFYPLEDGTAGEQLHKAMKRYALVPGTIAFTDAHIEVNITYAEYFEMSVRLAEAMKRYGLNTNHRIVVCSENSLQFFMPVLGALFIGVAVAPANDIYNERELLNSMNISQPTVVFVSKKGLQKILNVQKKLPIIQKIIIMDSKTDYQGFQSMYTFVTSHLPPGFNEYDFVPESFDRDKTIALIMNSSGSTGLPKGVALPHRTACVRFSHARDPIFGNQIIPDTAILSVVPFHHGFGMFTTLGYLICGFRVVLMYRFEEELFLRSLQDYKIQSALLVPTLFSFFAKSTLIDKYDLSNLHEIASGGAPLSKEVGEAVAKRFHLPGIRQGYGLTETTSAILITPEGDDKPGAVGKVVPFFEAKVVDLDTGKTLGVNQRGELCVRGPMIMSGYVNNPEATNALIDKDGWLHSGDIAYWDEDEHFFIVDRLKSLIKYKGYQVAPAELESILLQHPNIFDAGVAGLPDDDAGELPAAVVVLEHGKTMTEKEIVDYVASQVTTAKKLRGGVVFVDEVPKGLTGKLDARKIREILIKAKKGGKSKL
In short: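 Firefly luciferase (PKLight detection mix) with 10 uM ATP in pH 7.2 imidazole buffer (KCl, MgCl2, Tween 20, BSA). Compounds tested across a concentration series (qHTS). Luminescence read after 8 min at ambient temperature.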
% is set by controls: 0 for no effect and ±100 for the full control effect; potency is the fitted concentration of half-maximal effect.

Row | Structure (SMILES) | activity change, negative = inhibition | Potency
1 | CCCn1c(SCC(=O)Nc2c(C)cccc2C)nnc1C(C)C | 1.85% | –
2 | CN(C)/C=C1/C(=O)Nc2ccccc21 | 0.13% | –
3 | CN(c1ccccc1)c1ccc(/C=c2\s/c(=C(/C#N)C(=O)C(C)(C)C)n(Cc3ccco3)c2=O)cc1 | -5.79% | –
4 | O=C(Nc1ccc(Cl)cn1)Nc1cccs1 | -15.8% | –
5 | CC(=O)N1CSCC1C(=O)O (stereo not given) | 4.56% | –
6 | COc1ccc2[nH]c3ccc(OC)cc3c2c1 | – | 20 µM (active)
7 | Cc1ccnc(NC(=O)c2ccc(NC(=O)c3ccco3)cc2)c1 | – | 25.1 µM (active)
8 | Cc1ccc(C(=O)COc2cccc(NC(=O)c3ccco3)c2)cc1 | -18.4% | –
9 | CN1CCN(S(=O)(=O)c2ccc(NC(=O)c3ccco3)cc2)CC1 | 0.616% | –
10 | CC(NCCO)C(=O)C12CC3CC(CC(C3)C1)C2 (stereo not given) | 0.832% | –
11 | CCN(C(=O)CSc1ncn[nH]1)c1cccc2ccccc12 | 3.18% | –
12 | COc1ccc(C(=O)Cn2nnc(-c3ccc(N4CCOCC4)cc3)n2)cc1OC | – | 10 µM (active)
13 | O=C(Nc1ccc(Oc2ccccc2)cc1)c1ccco1 | – | 15.8 µM (active)
14 | C[N+](C)(C)CCCCCNCC12CC3CC(CC(C3)C1)C2 | 1.32% | –
15 | CN1CCN(S(=O)(=O)c2ccc(NC(=O)C3CCCO3)cc2)CC1 (stereo not given) | 3.62% | –
16 | CCOc1cc(NC(=O)c2ccco2)c(OCC)cc1NC(=O)COc1ccccc1 | -1.31% | –
17 | COc1ccc(-c2cc3ccc(OCc4nn[nH]n4)cc3oc2=O)cc1 | – | 3.16 µM (active)
18 | COC(=O)c1ccc2c(=O)n(CC3CCCO3)c(=S)[nH]c2c1 (stereo not given) | -0.889% | –
19 | C=CCSc1nc2ccccc2[nH]1 | -5.6% | –
20 | O=C(O)c1ccc(C(=O)O)c2c(C(=O)O)ccc(C(=O)O)c12 | -2.88% [at 11.4 µM] | –
21 | CC(=O)N1CCC2(CCCN(Cc3ccccc3)C2)CC1 | -1.06% [at 11.4 µM] | –
22 | COc1cccc(OC)c1C(=O)Nc1nnc(C(C)C)s1 | 2.84% | –
23 | CCOc1nc(-c2ccc(OC)cc2)ccc1-c1noc(-c2cc(OC)c(OC)c(OC)c2)n1 | 1.4% | –
24 | CC(=O)c1nc(N2C(=O)C3CC=C(C)CC3C2=O)sc1C (stereo not given) | 3.83% | –
25 | COC(=O)[C@@H]1CC[C@H](C)[C@@H](c2ccc(C)cc2)N1C(=O)c1ccc(/C=N\OC[C@@H](O)COCc2ccco2)cc1 | -0.535% [at 11.4 µM] | –
26 | O=C(Nc1ccccc1C(F)(F)F)c1cc(-c2ccc(O)cc2)on1 | -4.79% | –
27 | O=C(Nc1ccc2c(c1)OCCO2)c1ccncc1 | -17.4% | –

Row | Structure (SMILES) | activity change, negative = inhibition | Potency
28 | Cc1c(S(=O)(=O)O)ccc(N=Nc2c(O)c(C(=O)O)cc3ccccc23)c1Cl | -2.84% [at 11.4 µM] | –
29 | CCN1C(=O)/C(=C\N2CCN(c3ccccc3)CC2)SC1=S | 3.29% | –
30 | Cc1cccc(NC(=O)COc2ccccc2C)n1 | -11.8% | –
31 | COc1ccccc1Nc1ncc(C(C)=O)c(C)n1 | -24.1% | –
32 | Cc1ccsc1C(=O)OCC(=O)c1cc(C)n(CC2CCCO2)c1C (stereo not given) | – | 1 µM (active)
33 | CCN1C(=O)c2cccc3c(N)ccc1c23 | -8.81% | –
34 | CCCCc1cc(=O)oc2cc(C)cc(OCc3nn[nH]n3)c12 | – | inactive
35 | CCCC(=O)N(CCc1ccccc1)Cc1nc2ccccc2c(=O)[nH]1 | 1.75% | –
36 | CN1C(=O)c2ccccc2C(C(=O)NCCCN2CCCC2)C1c1c[nH]c2ccccc12 (stereo not given) | 1.89% | –
37 | COc1cccc(-c2nc3n(n2)C(c2ccccc2Cl)C(C(N)=O)=C(C)N3)c1 (stereo not given) | -0.456% | –
38 | COc1ccc(CCNC(=O)c2ccco2)cc1 | -4.8% | –
39 | CC(C)(C)c1ccc(C(=O)CSc2ncn[nH]2)cc1 | – | 15.8 µM (active)
40 | CCc1cc2c(=O)c(-c3ccon3)c(N)oc2cc1OC | – | 3.98 µM (active)
41 | O=C(c1cnn2ccccc12)N1CCc2ccccc21 | – | 12.6 µM (active)
42 | Cc1ccc(OCC(=O)Nc2ccc(-c3nnc(-c4ccco4)o3)cc2)cc1 | 0.889% | –
43 | OCCCN1c2ccccc2Nc2nnc(-c3ccccc3)cc21 | – | 3.98 µM (active)
44 | COc1ccc(NC(=O)c2cccc(NC(=O)c3ccco3)c2)c(OC)c1 | -17.4% | –
45 | CC(C)C(=O)N1CCN(c2nc(-c3ccccc3)c3c(c2C#N)CC(C)(C)OC3)CC1 | 0.212% [at 25.5 µM] | –
46 | CC(C)CNC(=O)c1cc(-c2ccc(Br)cc2)on1 | -1.15% | –
47 | CC1CCC(NC(=O)c2ccc(N3CCCC3=O)cc2)CC1 (stereo not given) | -12.8% | –
48 | CCOc1cc2c(cc1OCC)C(C(=O)O)C(c1ccc(OC)c(O)c1)N(C)C2=O (stereo not given) | 6.01% | –
49 | COc1ccc(CCn2c(NCCCN3CCOCC3)nc3c2c(=O)[nH]c(=O)n3C)cc1 | -0.55% | –
50 | Cc1ccsc1C(=O)OCC(=O)c1cc2ccccc2o1 | -16.8% | –
51 | CCC(=O)Oc1cccc(C(=O)Nc2ccc(-c3nnc(-c4ccco4)o3)cc2)c1 | -6.47% | –
52 | c1ccc(COc2nsnc2N2CCOCC2)cc1 | -12.5% | –
53 | Cc1ccnc(N2CCCC(C(=O)Nc3cc(F)ccc3C)C2)n1 (stereo not given) | 2.9% | –
54 | ClC(Cl)(Cl)C(N1CCN(c2ccccc2)CC1)N1CCN(c2ccccc2)CC1 | 2.2% [at 11.4 µM] | –

Row | Structure (SMILES) | activity change, negative = inhibition | Potency
55 | CCOc1cc(C)c(Cl)cc1S(=O)(=O)n1nnc2ccccc21 | 1.16% | –
56 | CCOC(=O)c1nnn(-c2nonc2OC)c1-c1ccccc1 | 1.47% | –
57 | Cn1nnc(NC(=O)CSc2ncn[nH]2)n1 | -1.66% | –
58 | CCc1nc2ccccc2n(CCOCCOCCn2c(=O)c(CC)nc3ccccc32)c1=O | 3.93% | –
59 | CCc1cccc(C)c1NC(=O)CSc1nnc(-c2ccco2)n1N | 3.08% | –
60 | O=C1c2cccnc2C(Nc2ccc(S(=O)(=O)N3CCCCCC3)cc2)N1Cc1ccccc1 (stereo not given) | -2.25% | –
61 | O=C1OCCC=C1[C@@H](O)CCc1ccccc1 | 1.7% [at 11.4 µM] | –
62 | O=C1C[C@@H](O)[C@@H](O)[C@H]2[C@@H]3C(=O)N(Cc4ccc5c(c4)OCO5)C(=O)[C@@H]3CC[C@H]12 | 1.52% [at 11.4 µM] and -0.708% [at 11.4 µM] | –
63 | CCOc1ccc(-c2nnn(CC(=O)N3CCN(c4ccc(F)cc4)CC3)n2)cc1OCC | 1.81% | –
64 | C=CCn1c(SCc2nnc(-c3ccccc3)o2)nnc1C(O)c1ccccc1 (stereo not given) | -0.126% | –
65 | CCc1nnc(NC(=O)c2cccs2)s1 | -7.96% | –
66 | O=C(c1ccco1)N1CCC[C@@]2(CCN(Cc3nccs3)C2)C1 | 2.02% [at 11.4 µM] | –
67 | COc1c(Br)cc2c(C)c(C(=O)N3CCOCC3)oc2c1Br | -0.12% | –
68 | c1ccc2[nH]c(-c3nc4ccccc4[nH]3)nc2c1 | – | 2.51 µM (active)
69 | CN1CCN(CC(=O)Nc2sc3c(c2C#N)CCC(C(C)(C)C)C3)CC1 (stereo not given) | 2.15% | –
70 | COC(=O)c1cn(C)c2ccc(S(=O)(=O)N3CC(C)CC(C)C3)cc2c1=O (stereo not given) | 2.46% | –
71 | CCOc1ccc(N=C2SC(C(=O)O)CC(=O)N2C)cc1 (stereo not given) | -2.63% | –
72 | C[C@@H]1C[C@H]2[C@@H]3C[C@H](F)C4=CC(=O)C=C[C@@]4(C)[C@]3(F)[C@H](O)C[C@]2(C)[C@@]1(O)C(=O)CO | 0.574% [at 25.5 µM] | –
73 | COC(=O)c1cn(-c2ccccc2)nc1-c1cccnc1 | 1.75% | –
74 | CC1CCC(NS(=O)(=O)c2ccc3c(c2)n(C)c(=O)c(=O)n3C)CC1 (stereo not given) | 0.852% | –
75 | O=C(Nc1ccc(NC(=O)c2cccs2)cn1)c1ccco1 | – | 5.01 µM (active)
76 | CCOC(=O)c1cc2sccc2n1Cc1ccc(C#N)cc1 | 0.824% | –
77 | O=S(=O)(O)c1nc2ccccc2n1Cc1ccc(Cl)cc1Cl | 0.262% [at 25.5 µM] | –
78 | COc1cc(-c2nc(-c3ccncc3)no2)cc(OC)c1OC | -4.91% | –
79 | CCOc1ccc(-c2nnn(CC(=O)N3CCN(c4ccc(OC)cc4)CC3)n2)cc1OCC | -0.335% | –
80 | COc1ccc2[nH]c3cc4c(=O)c5cc(OC)ccc5[nH]c4cc3c(=O)c2c1 | -0.432% [at 11.4 µM] | –
81 | CCOC(=O)C1C(=O)C=C(c2ccc(OC)cc2)CC1c1ccco1 (stereo not given) | – | 25.1 µM (active)

Row | Structure (SMILES) | activity change, negative = inhibition | Potency
82 | CC(C)(C)NC(=O)c1cc(NC(=O)c2ccco2)cc(NC(=O)c2ccco2)c1 | -5.21% | –
83 | CCOc1ccc(OCc2ccc(C(=O)Nc3cccc(C)n3)o2)cc1 | 2.72% | –
84 | CCOc1ccc(N2C(=O)CC(N(O)c3ccccc3)C2=O)cc1 (stereo not given) | 0.494% | –
85 | Cc1cc(C)n2nc(C(=O)Oc3ccc4c(c3)OCO4)nc2n1 | 1.51% | –
86 | CC(C)(C)c1csc(NC2=NS(=O)(=O)c3ccccc32)n1 | – | 7.94 µM (active)
87 | CCOC(=O)C1C(=O)NC(N2CCN(c3ccccc3)CC2)=NC1c1ccco1 (stereo not given) | 2.05% | –
88 | COCCNc1ccnc(-c2cccc(NS(C)(=O)=O)c2)n1 | 0.411% [at 2.29 µM] | –
89 | O=C(c1ccc([N+](=O)[O-])cc1)[C@@H](Br)[C@@H](Br)c1ccnc2ccccc12 | -0.655% [at 11.4 µM] | –
90 | COc1cccc(NS(=O)(=O)c2ccc3[nH]cc(C(=O)NCCCOC(C)C)c(=O)c3c2)c1 | 1.42% | –
91 | c1ccc(-c2[nH]ncc2-c2nc3ccccc3[nH]2)cc1 | -10.9% | –
92 | CCn1c(=N)n(CC(=O)c2cccc(OC)c2)c2ccccc21 | -14.7% | –
93 | Cc1nn(C(=O)c2ccoc2C)c(N)c1-c1ccccc1 | – | 25.1 µM (active)
94 | O=C(c1cn(-c2ccccc2)nc1-c1cccnc1)N1CCCCC1 | -2.89% | –
95 | O=C(Nc1ccc2c(c1)OCCO2)C1CCCN(c2ncccn2)C1 (stereo not given) | – | 10 µM (active)
96 | Cc1cccc(NC(=O)COc2ccc(Br)cc2C)n1 | – | 10 µM (active)
97 | Cc1occc1C(=O)N1CCCc2ccccc21 | 0.295% | –
98 | O=C(NCc1cccnc1)c1cn(-c2ccccc2)nc1-c1cccs1 | – | 10 µM (active)
99 | COc1ccccc1C(=O)n1nc(-c2ccccc2)nc1N | 0.0179% | –
100 | CC(C)Cc1cc(C(=O)Nc2cc(Br)ccc2O)no1 | – | 12.6 µM (active)
101 | COC(=O)c1cc(Cl)c(NC(=O)c2ccco2)cc1OC | -0.363% | –
102 | O=C(Nc1ccncc1)c1cc2ccccc2o1 | – | 20 µM (active)
103 | Cc1nc2cc(S(=O)(=O)C(F)(F)F)ccc2s1 | 4.06% | –
104 | COc1ccc2[nH]c3c(=O)n(Cc4ccco4)cnc3c2c1 | -4.13% | –
105 | CCCCN(CCCC)CCC(O)c1cc2c(Cl)cc(Cl)cc2c2cc(C(F)(F)F)ccc12 (stereo not given) | -2.13% [at 25.5 µM] | –
